From PubChem BioAssay (NCATS)
Several values for one entry are separate records, joined by “and”; a condition that tells them apart may be missing. Identical values can stand only once. Results filed as inconclusive are left out. Activity calls are given as the source filed them. Calls follow the shape of the dose curve; as a rule, active = well fitted inhibition curve with a large enough effect in the signal ratio, with a control signal flat (not every such curve was filed as active); inconclusive = small, poorly fitted or top-dose-only effect, or effect the other way, or a change in a side signal; inactive = no such curve, though single readings can be large or run the other way; the % refers to the signal ratio.

Test system: not listed separately
Experiment: qHTS assay for small molecule antagonists of peroxisome proliferator-activated receptor delta signaling (AID 588535);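 as to max response: cells co-treated with a PPAR-delta agonist as stimulator during compound exposure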
Conditions: HEK293T PPARd-UAS-bla, beta-lactamase FRET ratio, 18 h; 460 nm channel
Summary of the method: (§1)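 Reporter: UAS-bla under PPAR-delta response element, HEK293T host. Medium: 2% charcoal/dextran FBS. Dosing: titration, 18 hrs, 37 C. Detection: CCF4, 2 hrs RT, 405 ex/460 and 530 em.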

Structure (SMILES)	max response
CCOP(=S)(OCC)Oc1cc(C)nc(C(C)C)n1	-10.2% and 44.9%
Oc1cc(Cl)ccc1Oc1ccc(Cl)cc1Cl	38.5%
Oc1cccc2cccnc12	-10.4% and -24.8%

Target: Peroxisome proliferator-activated receptor delta (Homo sapiens) (UniProt Q03181)
Sequence (Q03181 whole entry, looked up): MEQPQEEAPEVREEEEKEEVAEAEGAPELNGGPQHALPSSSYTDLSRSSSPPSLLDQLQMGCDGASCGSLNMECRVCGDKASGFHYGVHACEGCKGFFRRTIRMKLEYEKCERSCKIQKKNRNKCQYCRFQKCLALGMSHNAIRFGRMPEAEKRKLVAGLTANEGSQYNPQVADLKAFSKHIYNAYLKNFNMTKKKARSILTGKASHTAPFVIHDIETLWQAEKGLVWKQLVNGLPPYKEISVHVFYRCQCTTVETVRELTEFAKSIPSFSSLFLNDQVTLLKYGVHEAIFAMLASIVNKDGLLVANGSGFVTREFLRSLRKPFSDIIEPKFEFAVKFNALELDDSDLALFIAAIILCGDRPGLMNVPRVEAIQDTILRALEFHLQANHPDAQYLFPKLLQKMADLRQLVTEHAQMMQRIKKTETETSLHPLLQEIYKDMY
Experiment: as above
Conditions: HEK293T PPARd-UAS-bla, beta-lactamase FRET ratio, 18 h; series mostly up to 76.7 µM
Summary of the method: as §1

Structure (SMILES)	outcome
CCOP(=S)(OCC)Oc1cc(C)nc(C(C)C)n1	inactive
Oc1cc(Cl)ccc1Oc1ccc(Cl)cc1Cl	inactive
Oc1cccc2cccnc12	inactive
